Screens from PubChem BioAssay.
ASM inhibitor: human S-ASM enzyme inhibition. placental ASM, HMU-PC fluorogenic substrate, 60 min. Potency, µM (top dose mostly 57.5 µM), without a hit: at the top dose activity change, negative = inhibition, hits mostly inhibitors. actives 0.006% (n = 340,000). AID 504937; further: potency means the concentration at half of the fitted maximal effect
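Steps: dispense placental human ASM, pin compound, wait 10 min at room temperature, add HMU-PC0 substrate at 9 uM final, incubate 60 min at 37 °C, add stop solution raising pH to 10, read fluorescence.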
KCNH2 3.1 inh: KCNH2 3.1 (human) potassium channel inhibition. U2OS KCNH2 3.1, thallium flux FluxOr; hits give low values. activity change, % (tested at about 1.8 µM). actives 0.95% (n = 340,000). AID 720553;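 active means maximum activity change below -70%; inconclusive means maximum activity change from -70% to -50%; inactive means maximum activity change above -50%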;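 further: thallium influx rate constant from kinetic fluorescence after stimulation buffer; on the % scale 0 is the no-effect control and ±100 the full control effect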
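Normalized rate constant (relative to positive and negative DMSO controls) derived from a 2 min kinetic fluorescence read after stimulation; U2OS cells expressing the 3.1 isoform via virus at 1.77 x 10^8 /mL.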
Anesthetic bind: candidate novel general anesthetic via apoferritin binding | P02791 | apoferritin/1-aminoanthracene competitive binding, fluorescence | Potency, µM (series often up to 77.5 µM), inactives show at the top dose activity change, negative = displacement, most hits filed as inhibitors | actives 0.074% (n = 350,000) | AID 485281; further: potency means the concentration at half of the fitted maximal effect; on the % scale 0 is the no-effect control and ±100 the full control effect; nearly all actives have a fitted effect of over 20% in size
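Read-out: endpoint 1-AMA fluorescence, excitation 380 nm and emission 535 nm, after compounds sit 10 min at room temperature with 10 uM horse-spleen apoferritin in 50% saturated 1-AMA/PBS. Values come from four-parameter Hill fits.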
IDH1 R132H inh: human IDH1 R132H inhibition; Potency, µM (series often up to 76.6 µM), inactives show at the highest dose activity change, negative = inhibition, usual class: inhibitors; AID 602179; actives 0.093% (n = 390,000); IDH1-R132H enzyme, NADPH consumption, diaphorase/resazurin fluorescence; O75874; further: potency means the concentration at half of the fitted maximal effect; on the % scale 0 is the no-effect control and ±100 the full control effect; nearly all actives have a fitted effect of over 65% in size
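IDH1-R132H (0.5 ug/mL) preincubated 30 min with compound, then NADPH (0.016 mM) and alpha-KG (2 mM) added; 80 min at RT, pH 7.5. Remaining NADPH coupled via diaphorase/resazurin to fluorescence (540/590 nm); concentration-response curves normalized to no-enzyme control.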
KCNH2 WT inh: inhibitors of human wildtype KCNH2 potassium channel; U2OS, BacMam KCNH2, thallium flux FluxOr; hits give low values; activity change, % at 1.84 µM; Q12809; actives 0.37% (n = 340,000);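 active means maximum activity change below -70%; inconclusive means maximum activity change between -70% and -50%; inactive means maximum activity change above -50%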; further: on the % scale 0 is the no-effect control and ±100 the full control effect
Target sequence (Q12809 whole entry, looked up): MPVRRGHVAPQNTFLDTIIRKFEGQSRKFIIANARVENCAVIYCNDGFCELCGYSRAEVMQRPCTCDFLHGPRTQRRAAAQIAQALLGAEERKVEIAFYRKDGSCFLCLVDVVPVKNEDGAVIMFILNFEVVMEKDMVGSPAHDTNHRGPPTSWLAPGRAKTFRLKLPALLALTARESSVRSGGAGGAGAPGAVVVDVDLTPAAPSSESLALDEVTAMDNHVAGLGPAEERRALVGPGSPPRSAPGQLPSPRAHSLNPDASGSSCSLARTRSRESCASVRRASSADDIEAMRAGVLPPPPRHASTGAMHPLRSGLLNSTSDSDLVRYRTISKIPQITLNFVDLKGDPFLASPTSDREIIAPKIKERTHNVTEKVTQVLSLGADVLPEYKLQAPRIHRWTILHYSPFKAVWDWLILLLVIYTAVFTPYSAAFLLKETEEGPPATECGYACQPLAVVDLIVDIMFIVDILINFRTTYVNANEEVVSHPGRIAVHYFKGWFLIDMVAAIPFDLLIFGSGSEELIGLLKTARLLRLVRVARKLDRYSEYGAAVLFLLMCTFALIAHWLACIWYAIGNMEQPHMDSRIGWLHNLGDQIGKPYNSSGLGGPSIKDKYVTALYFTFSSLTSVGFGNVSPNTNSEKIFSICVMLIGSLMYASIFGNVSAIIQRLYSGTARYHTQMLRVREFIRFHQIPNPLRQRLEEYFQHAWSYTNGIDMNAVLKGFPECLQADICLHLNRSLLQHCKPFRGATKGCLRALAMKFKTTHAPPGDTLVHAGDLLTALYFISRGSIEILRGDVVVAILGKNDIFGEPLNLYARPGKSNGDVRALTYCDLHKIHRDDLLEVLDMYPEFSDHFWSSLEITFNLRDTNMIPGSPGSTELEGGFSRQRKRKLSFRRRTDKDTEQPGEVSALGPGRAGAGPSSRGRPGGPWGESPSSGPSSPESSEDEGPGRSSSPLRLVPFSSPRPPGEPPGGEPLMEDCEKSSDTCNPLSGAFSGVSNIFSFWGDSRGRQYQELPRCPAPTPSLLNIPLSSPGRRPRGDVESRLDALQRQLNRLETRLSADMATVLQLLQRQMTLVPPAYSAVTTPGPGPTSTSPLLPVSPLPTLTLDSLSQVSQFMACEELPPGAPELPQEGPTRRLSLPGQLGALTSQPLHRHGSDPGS
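U2OS cells transduced with wild-type KCNH2 virus are loaded with FluxOr dye for 45 min, and thallium flux is measured in kinetic reads before and after stimulation buffer. Rate constants are normalized to DMSO controls.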
An asterisk follows results filed as active. Most compounds without a hit are left out; they make up all but 1.2% or so of the library. Unless noted, the call rests on the fitted dose curve; in most records, active means well fitted inhibition curve with a large enough effect; inconclusive means small, poorly fitted or top-dose-only effect; inactive means no such curve, though single readings can be large or run the other way.

What do the screens show for `COc1cccc(CN2CCC(C(=O)Nc3ccc(-c4cccc(C)c4)cc3)CC2)c1O`?
ASM inhibitor: -14.2%; KCNH2 3.1 inh: -94.8*; Anesthetic bind: inconclusive; IDH1 R132H inh: -2.7%; KCNH2 WT inh: -8.3

How did CCN1CCc2c(sc(NC(=O)Nc3ccc(Cl)c(Cl)c3)c2C(N)=O)C1 do in these assays?
ASM inhibitor: 86.5%; KCNH2 3.1 inh: -118.8*; Anesthetic bind: -5.6%; IDH1 R132H inh: -1.0%; KCNH2 WT inh: -132.9*

How did CC1CCN(C(=O)CCCC(=O)O)CC1 do in these assays?
ASM inhibitor: 4.2%; KCNH2 3.1 inh: -2.4; Anesthetic bind: 3.1%; IDH1 R132H inh: 7.9%; KCNH2 WT inh: 1.5

Results for Cc1ccccc1C(=O)OCc1nnc(-c2ccc(Cl)cc2)o1 ?
ASM inhibitor: -5.8%; KCNH2 3.1 inh: -76.7*; Anesthetic bind: -18.8%; IDH1 R132H inh: -2.1%; KCNH2 WT inh: -1.6

How did O=C(c1ccc(Cl)cc1)C1CCCN(Cc2cccn2-c2ccccn2)C1 (centres undefined) do in these assays?
ASM inhibitor: -2.0%; KCNH2 3.1 inh: -104.5*; Anesthetic bind: -14.6%; IDH1 R132H inh: 8.1%; KCNH2 WT inh: -108.9*

How did CCC(CC)C(=O)Nc1c2c(nn1-c1ccc(F)cc1)CS(=O)(=O)C2 do in these assays?
ASM inhibitor: -0.1%; KCNH2 3.1 inh: -80.6*; Anesthetic bind: -9.0%; IDH1 R132H inh: -4.3%; KCNH2 WT inh: 2.7

What do the screens show for `CC1CC(C)CN(S(=O)(=O)c2ccc3c(c2)oc(=O)n3CC(=O)NCc2cccnc2)C1` (centres undefined)?
ASM inhibitor: 0.5%; KCNH2 3.1 inh: -1.9; Anesthetic bind: -0.1%; IDH1 R132H inh: 9.7%; KCNH2 WT inh: -157.0*

How did CC(C)CCC(CCNCc1ccccn1)c1ccc(Cl)cc1 (centres undefined) do in these assays?
ASM inhibitor: 0.2%; KCNH2 3.1 inh: -90.7*; Anesthetic bind: -5.8%; IDH1 R132H inh: -5.0%; KCNH2 WT inh: -32.6

How did CCc1ccc(-c2nn(CC(=O)Nc3ccccc3C)c3c2cnc2ccc(C)cc23)cc1 do in these assays?
Anesthetic bind: -4.5%; IDH1 R132H inh: -6.1%

How did COc1cc(CNC2CCCCCC2)cc(OC)c1 do in these assays?
ASM inhibitor: 2.2%; KCNH2 3.1 inh: -87.2*; Anesthetic bind: -12.9%; IDH1 R132H inh: 4.4%; KCNH2 WT inh: -5.3

Results for CC(C)NC(=O)C1CCC(Cn2c(=O)c3sccc3n(CC(=O)NCc3ccccc3)c2=O)CC1 (centres undefined) ?
Anesthetic bind: -8.2%; IDH1 R132H inh: 16.1%

What do the screens show for `CCN(CC)S(=O)(=O)c1ccc(S(=O)(=O)N2CCCC2)cc1`?
ASM inhibitor: 2.9%; KCNH2 3.1 inh: 11.0; Anesthetic bind: -7.2%; IDH1 R132H inh: 10.9%; KCNH2 WT inh: -11.1

How did O=C(NCC(c1ccco1)N1CCCCC1)c1ccc([N+](=O)[O-])s1 (centres undefined) do in these assays?
ASM inhibitor: 3.8%; KCNH2 3.1 inh: -8.6; IDH1 R132H inh: 10.8%; KCNH2 WT inh: 40.3

Results for O=C(CN1CCCC1)Nc1ccc(S(=O)(=O)N2CCCCC2)cc1 ?
ASM inhibitor: 0.8%; KCNH2 3.1 inh: 10.7; Anesthetic bind: -16.9%; IDH1 R132H inh: -2.6%; KCNH2 WT inh: -0.9

Results for Cc1ccc(/C=C2\SC(=S)N(CCCC(=O)Nc3ccc(O)cc3)C2=O)cc1 ?
ASM inhibitor: -0.4%; KCNH2 3.1 inh: 12.7; Anesthetic bind: -4.0%; IDH1 R132H inh: -2.9%; KCNH2 WT inh: -0.5

How did CCOC(=O)CSC1=C(C#N)C(c2ccccc2OC)CC(=O)N1 (centres undefined) do in these assays?
ASM inhibitor: -2.2%; KCNH2 3.1 inh: 7.2; Anesthetic bind: -2.7%; IDH1 R132H inh: 7.0%; KCNH2 WT inh: -3.9

How did CCCCCCCNC(=O)C1(CC2CC(c3cccc(Br)c3)=NO2)CCN(C(=O)c2ccccc2)CC1 (centres undefined) do in these assays?
ASM inhibitor: -6.7%; KCNH2 3.1 inh: inconclusive; IDH1 R132H inh: -7.1%; KCNH2 WT inh: -70.5*

What do the screens show for `CCCn1c(N2CCN(C(=O)/C=C/C(=O)O)CC2)nc2ccccc21`?
ASM inhibitor: 1.5%; KCNH2 3.1 inh: 25.2; Anesthetic bind: -10.2%; IDH1 R132H inh: -6.3%; KCNH2 WT inh: 6.7

What do the screens show for `Cc1c(O)ccc2c(CN3CCN(C/C=C/c4ccccc4)CC3)cc(=O)oc12`?
ASM inhibitor: inactive; KCNH2 3.1 inh: -96.6*; Anesthetic bind: 123.2%; IDH1 R132H inh: -4.7%; KCNH2 WT inh: -75.5*

Results for CC(=O)c1ccc(N2CCN(CC(O)COC(c3ccccc3)c3ccccc3)CC2)cc1 (centres undefined) ?
ASM inhibitor: 0.8%; KCNH2 3.1 inh: -14.1; Anesthetic bind: -12.1%; IDH1 R132H inh: -1.0%; KCNH2 WT inh: 5.3

How did O=C(CCNc1cccc(Cl)c1)c1cccs1 do in these assays?
ASM inhibitor: -0.8%; KCNH2 3.1 inh: -70.1*; Anesthetic bind: inconclusive; IDH1 R132H inh: 0.3%; KCNH2 WT inh: -1.1

How did COc1cccc(C2C(C(=O)Nc3cccnc3)=C(C)Nc3nc(SCc4ccccc4)nn32)c1 (centres undefined) do in these assays?
Anesthetic bind: 0.4%; IDH1 R132H inh: 15.6%

What do the screens show for `Cc1ccc(N2C(=O)c3cccc4c([N+](=O)[O-])ccc(c34)C2=O)c2cccnc12`?
ASM inhibitor: -1.3%; KCNH2 3.1 inh: -98.2*; Anesthetic bind: 13.8%; IDH1 R132H inh: 0.4%; KCNH2 WT inh: -28.5

Results for ON(Cc1c(F)cccc1Cl)Cc1c(F)cccc1Cl ?
ASM inhibitor: 5.7%; KCNH2 3.1 inh: -113.9*; Anesthetic bind: -16.7%; IDH1 R132H inh: -3.9%; KCNH2 WT inh: 0.7

What do the screens show for `COc1ccc(CN2CCN(Cc3ccc4ccccc4c3)CC2)cc1OC`?
ASM inhibitor: 1.0%; KCNH2 3.1 inh: -87.6*; Anesthetic bind: -4.9%; IDH1 R132H inh: 6.6%; KCNH2 WT inh: -11.9

Results for Nc1[nH]ncc1-c1ccc(Cl)cc1 ?
ASM inhibitor: -0.3%; KCNH2 3.1 inh: 11.9; Anesthetic bind: -20.9%; IDH1 R132H inh: 2.4%; KCNH2 WT inh: -4.5

Results for COc1ccc(C(=S)NCS(=O)(=O)c2ccc(C)cc2)cc1 ?
ASM inhibitor: -14.0%; KCNH2 3.1 inh: 5.3; Anesthetic bind: inconclusive; IDH1 R132H inh: 3.8%; KCNH2 WT inh: -148.2*

What do the screens show for `COc1ccc(C(=O)NC2CC2)cc1OC1CCN(C(C)CSC)CC1` (centres undefined)?
ASM inhibitor: 1.1%; KCNH2 3.1 inh: -73.6*; Anesthetic bind: -14.4%; IDH1 R132H inh: 10.6%; KCNH2 WT inh: -16.3

What do the screens show for `COc1ccc(-c2nc(CNS(=O)(=O)c3ccc(Br)cc3)cs2)cc1`?
Anesthetic bind: 2.9%

What do the screens show for `COc1ccc(Cl)cc1NC(=O)CN(C)C(=O)CN1C(=O)NC(C)(C)C1=O`?
ASM inhibitor: 5.0%; KCNH2 3.1 inh: -2.5; IDH1 R132H inh: -3.5%; KCNH2 WT inh: 14.5
